Data published in ChEMBL document CHEMBL4513216, “Probing the Open Global Health Chemical Diversity Library for Multistage-Active Starting Points for Next-Generation Antimalarials” (ACS Infect Dis, 2020).
The campaign covered roughly 69,000 compounds. About 8,600 (12%) showed an effect of 50% or more. This is one part of a sample in which strong results are shown more often than they occur.

tested on: Plasmodium berghei; test: Screen against P. berghei liver stage (PbLuc), transformed with Luciferase, at 10uM; assay type: functional, HepG2; details: tested at 10 uM

Structure (SMILES) | INHIBITION [%]
CC(Nc1ccc(C(F)(F)F)cc1C#N)c1cccc(S(N)(=O)=O)c1 (stereo unspecified) | 28.6
CNC(=O)c1sc2ncccc2c1C1CCN(C(=O)CCOC)C1 (stereo unspecified) | -7.525
CC(c1ccco1)N(C)Cc1nc2c(cnn2C)c(=O)[nH]1 (stereo unspecified) | 66.8
CC(C)n1ccnc1C1CCN(c2nccc(C(F)(F)F)n2)CC1 | 11.5
Cc1occc1C(=O)N1CCC2(CCCN(Cc3nccs3)C2)C1 (stereo unspecified) | -58.3
CN(C)CC(=O)N1CCC2(CC1)COc1ccccc1S(=O)(=O)N(C)C2 | 50
Cc1nccn1C1CCCN(C(=O)COC2CCCC2)C1 (stereo unspecified) | 39.735
O=C(CCn1c(C(F)F)cc2cccnc21)NC1CC1 | 22
COCC1(C(=O)N[C@H]2CN(c3nnc(C)s3)C[C@@H]2C2CC2)CCC1 | 64.4
CC(=O)c1cn(CC(=O)N[C@H](C(=O)O)C(C)C)c2ccccc12 | 35.1
Cc1cc(N2CCCCC2)nc(N(CCO)CCO)c1C#N | 31.8
Cc1ccc(C(=O)Nc2cc(C(N)=O)ccc2N2CCCCC2)cc1F | 69.3
COCC(NC(=O)c1cc[nH]n1)c1cccc(C(F)(F)F)c1 (stereo unspecified) | 42.6
CCN1C[C@H]2[C@@H](C1)N(S(=O)(=O)c1ccccc1)CC[C@H]2OC | 41.6
CCC1=NC(SCC(=O)c2ccc(C)cc2)c2cc(CC)sc2N1 (stereo unspecified) | 39.1
CN(Cc1ccccc1C#N)C1CCN(CCc2ccccn2)CC1 | -52.5
CCc1ccc(C(=O)N2C[C@@H]3COC[C@@H](C(=O)NC)[C@@H]3C2)cc1 | 6.83
CCc1ccc(C(=O)N2CCC(c3nncn3CC)CC2)cc1 | -3.16
O=C(CCc1nc2cccnc2[nH]1)Nc1ccc2c(c1)NC(=O)CO2 | 14.8
COc1ccc(CN(C(=O)C2CCOCC2)c2ccncc2)cc1 | 1.7
COc1cc(C(=O)NS(=O)(=O)c2cccc(C#N)c2)cc(Cl)c1OC | -5.25
O=C(NCC1CCN(Cc2cc3ccccc3[nH]2)C1)c1ccsc1 (stereo unspecified) | 40.8
CC(=O)N1CC(c2ccnc(Nc3nccs3)n2)C1 | 12.6

Structure (SMILES) | INHIBITION [%]
Cc1cc(C(=O)NC(C)CC(=O)c2ccco2)[nH]n1 (stereo unspecified) | 37.9
Cc1cc(NS(=O)(=O)c2ccccc2F)ccc1-n1cccc1C(=O)O | -19.7
Cc1c(Br)cccc1C(=O)NCC1CCNCC1 | 39.7
CN(C)c1ccc(C(=O)Nc2cn[nH]c2)cc1 | 4.885
N#Cc1cc(F)c(N2CCC(NS(=O)(=O)c3cccs3)CC2)c(F)c1 | 62.9
COc1ccc2c(c1)OCC(CNc1cc(N)nc(SC)n1)C2 (stereo unspecified) | 69.8
CCn1ccc2ccnc(CC3CN(C(=O)c4cnco4)C3)c21 | 1.62
CCCC(=O)N1CCCN(C(=O)c2oc(C)nc2C)CC1 | 80
CC(NC(=O)C1CCN(C(=O)C2CC2)CC1)c1nncn1C(C)C (stereo unspecified) | 44
CC(=O)N1CCCC(c2nc(N(C)C)ncc2-c2cccc(F)c2)C1 (stereo unspecified) | 74.9
Cc1ccc(C(=O)N(C)Cc2nccn2CC(F)(F)F)cn1 | -16.8
O=C1CN(Cc2cn(CC3CCN(C4CCSCC4)CC3)nn2)CCN1 | 32.2
CCc1ccccc1CN1CCn2nc(CNC(C)=O)cc2C1 | 22
Cc1ccc(-c2ccnc(N3CCC4(CCO4)CC3)n2)c(C)n1 | 36.5
Cc1ccc(-n2nc3n(c2=O)CCN(C(=O)c2ccc(Cl)cc2)C3)cc1 | 15.9
CC(C)[C@H](Nc1cc(-c2ccncc2)nc2ccnn12)C(N)=O | 25.5
CCN1CCC(CNC(=O)C2(c3cccc(C)c3)CC2)C1 (stereo unspecified) | 37
CC(C)Cn1cc(C(=O)NC2CCS(=O)(=O)C2)c2ccccc2c1=O (stereo unspecified) | 28.6
O=C(NC1CC1)[C@H]1CC[C@@H]2[C@@H](CCN2Cc2ccsc2)O1 | 20.9
CC(C)c1noc(C(C)N2CCN(CCCN3CCCC3=O)CC2)n1 (stereo unspecified) | -38.7
O=C(Nc1nccs1)NC1CCN(Cc2ccccc2)CC1 | 15
CNc1cncc(C2CCCN2S(=O)(=O)c2ccc(F)cc2)n1 (stereo unspecified) | 35.2
NC(=O)CNC(c1ccccc1)c1ccccc1 | 6.67

Structure (SMILES) | INHIBITION [%]
Cn1c(C(F)(F)F)nn(CCNC(=O)Nc2ccccc2Cl)c1=O | 21
OCC1(O)CCCN(Cc2noc(-c3ccccc3)n2)C1 (stereo unspecified) | 9.41
Cn1nc(C(=O)N2CCCCC2c2nc3cc(F)ccc3[nH]2)ccc1=O (stereo unspecified) | 11.8
CCOc1ccccc1C(=O)N1CC(=O)N(C2CCC2)CC(O)C1 (stereo unspecified) | 16.9
O=C(Cc1ccc(Cl)cc1)N1CCC(O)(C(F)(F)F)C1 (stereo unspecified) | -55
CC(C)Oc1cc(N2CCN(Cc3ccsc3)C(CCO)C2)nc(N)n1 (stereo unspecified) | 49.4
CN(CC(=O)Nc1cc(-c2cc(Cl)cc(Cl)c2)[nH]n1)S(C)(=O)=O | -51.9
COc1ccc2c(c1)CN(C)C(=O)CCN2CC(O)C(C)(C)C (stereo unspecified) | 17.7
COCCCN(Cc1ccccn1)S(=O)(=O)N(C)C | 32.8
Cc1ncc2c(n1)CN(Cc1nc(Cc3ccccc3)no1)CC2 | 41.2
CC(C)(C)c1nc(CN2CCOC(Cn3cccn3)C2)no1 (stereo unspecified) | -29.1
CCOc1ccc(C(F)(F)F)cc1NCc1nc(C)c(C)o1 | 65.6
O=C(N[C@@H]1CCC[C@@H](N2CCOCC2)[C@@H]1O)c1cc2ccccc2[nH]1 | -3.31
CN1CCCCC1CC(=O)Nc1ccc2ncn(C)c2c1 (stereo unspecified) | 9.41
O=C(NCc1ccccn1)[C@@H]1CCO[C@@H]2CCN(Cc3ccoc3)C[C@H]21 | 54.6
O=C(C[C@@H]1COC[C@H]2CN(C3CCC3)C[C@@H]12)NCc1cccnc1 | 27.5
CCOCC(O)CN1CCN(C(=O)c2cc(F)cc(F)c2)CC1 (stereo unspecified) | 3.73
Cc1nn(C)c(N(C)C)c1CNCc1cccc(Cn2cncn2)c1 | -17.6
COc1cc(CN(C)C(=O)Cc2c(C)nn(C)c2C)ccc1OC(F)F | 93.4
CCC=C(C)C(=O)NCc1ccc(OC)nc1 | -0.514
CN(CCc1ccncc1)C(=O)c1sccc1OC(F)F | -2.97
O=C(Nc1cccc(Cn2cccn2)c1)N1CCCC(N2CCCC2)C1 (stereo unspecified) | 16.2
CCn1nnc(NCc2cc(Cl)cc(Cl)c2OC)n1 | -11.6

Structure (SMILES) | INHIBITION [%]
C[C@]1(O)CCN(Cc2c[nH]cn2)C[C@@H]1Oc1cccc(F)c1 | 32.3
Cc1ccccc1C1CN(c2cnn(C)c(=O)c2Cl)CCO1 (stereo unspecified) | -3.35
Cc1cc(NC2CCc3ncnn3C2)n2ncnc2n1 (stereo unspecified) | 57.7
C=C(C)CN1CCN(Cc2cnc(OC)nc2)CC1 | 25.6
CCc1nc(C(=O)N2CCN(CC)CC2)nn1-c1ccccc1Cl | 4.52
CSc1ccccc1C(=O)NCc1cc2n(n1)CCCN(CC(C)C)C2 | 38.2
Cn1cc(N2CC3(CCN(Cc4ccsc4)CC3)OCC2=O)cn1 | 54.4
Cc1noc(C)c1CN1C[C@@H](N(C)Cc2ccco2)[C@H]2OCCC[C@H]21 | 20.6
Cc1nc(C)n(C2CCCN(C(=O)CCc3cscn3)C2)n1 (stereo unspecified) | 37.9
CCOC(=O)N1CCN(c2nc(N)c3ccccc3n2)CC1 | -90.8
CCOC[C@@H]1CCC[C@@]12CN(Cc1nccs1)CCO2 | 35.8
COc1cc(-c2cc(-c3ccn(C)c3)nc(N)c2C#N)cc(OC)c1O | 71.2
CNC(=O)CCc1cc(C2CCN(c3cnccn3)CC2)nc(C)n1 | 15.85
CN1CCN(C=C2N=C(c3cc(-c4ccccc4F)n[nH]3)ON2)CC1 | 49.4
Cc1cc2ccccc2n1CCC(=O)NCc1ncc[nH]1 | 20.5
CN1CCCC(C(=O)N2CCC(Oc3ccc(C#N)cn3)CC2)C1 (stereo unspecified) | 74.4
COc1ccc(NCc2nc(=O)n(CCC(C)C)[nH]2)cc1 | -27.6
CN(Cc1cnn(C)c1)C(=O)CCC(=O)c1ccc2c(c1)OCCO2 | 5.48
CCn1cc2[nH]c(OC)c(CNC(=O)C3CCS(=O)(=O)CC3)cc-2c1=O | -21.8
CCc1nc(C2CCCN2Cc2nc(Cc3ccccc3)no2)no1 (stereo unspecified) | 31.3
CN(C)CC1CN(Cc2coc(-c3cccs3)n2)CCO1 (stereo unspecified) | 32.8
CCC(CC)NC(=O)c1ncn2c1CN(CC)S(=O)(=O)c1ccccc1-2 | 52
CN(C)c1ccccc1CN1CCCC(N2CCCC2=O)C1 (stereo unspecified) | 51.7

Structure (SMILES) | INHIBITION [%]
COCCN(CCOC)Cc1nc2c(cnn2C)c(=O)[nH]1 | 27.8
CC(C(=O)Nc1ccc(N2CCCC2)nc1)n1cncn1 (stereo unspecified) | 56.1
CC1c2ncc(COc3cccnc3)n2CCN1C(=O)Cc1ccco1 (stereo unspecified) | -36.3
CC(C)N(Cc1ccc(Cl)c(Cl)c1)C(=O)Cn1cncn1 | 9.55
Cn1cc(C2COC3(CCN(C(=O)c4ccn(C)n4)CC3)C2)cn1 (stereo unspecified) | 41.6
CCN(Cc1ccncc1)C1CCCN(C/C=C/c2ccc(F)cc2)C1 (stereo unspecified) | 55.9
Nc1cc(CCC2CN(Cc3ccc4cc[nH]c4c3)CCO2)ccn1 (stereo unspecified) | 78.2
O=C(C1CCOCC1)N1CCO[C@H]2[C@@H](OCc3ccncc3)CC[C@@H]21 | 43.3
Cc1noc(-c2ccc(N3CCCC(C(=O)N4CCSCC4)C3)nc2)n1 (stereo unspecified) | 28.8
Cc1ccc(CN(CCCn2ccnc2)Cc2cccs2)s1 | 82.1
CC(C)C(=O)Nc1cccc(OCC(=O)NCc2ccccc2F)c1 | 40.6
COC1C[C@@H]2CN(C(=O)Cc3ccc(C)s3)C[C@@H]2C1 (stereo partly specified) | -34.45
c1ccc(-c2cc(CN3CCCC(Cn4cncn4)C3)on2)cc1 (stereo unspecified) | 11.6
COCCn1ccnc1CN(Cc1ccccn1)CC(C)C | 44
CC(=O)N1CCCC(c2ccc(N3CCOCC3)cn2)C1 (stereo unspecified) | -4.51
N#CC1(NC(=O)CN2CCC(c3ccnn3CCO)CC2)CCCC1 | 37.9
CCN1CCC2(CC1)CC(Nc1ncccn1)CO2 (stereo unspecified) | 45.7
Cc1ccc(CN(CCCN2CCOCC2)Cc2cncn2C)o1 | 30.4
Cc1noc(C2CCCN(C(=O)c3scnc3Cl)C2)n1 (stereo unspecified) | 74.2
